Measurements reported in the supplement of paper PMC12636033.
± gives the standard deviation of the averaged measurements. Over roughly 33,000 sequences, “E-score (rank enrichment, -0.5 to 0.5)” has its median near -0.0068; the highest 2% begin near 0.24. The sample holds the highest values, similar sequences and a random draw of the others, so the mix is not that of the screen.

system: muMax20 (Max(13-93) K31hArg/K57hArg, M65Nle); assay: PBM 8-mer E-score (E-score (rank enrichment, -0.5 to 0.5)); higher = stronger preferential binding
Procedure: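 Protein binding microarray (universal PBM chip covering all 10-mers in fixed probe flanks) with chemically synthesized human Max(13-93) bHLH-LZ analogs (not full-length Max) bearing noncanonical residues (hArg, Tha, Aib, Nle at 65) and aromatic Cys staples. Read-out per 8-mer (and its reverse complement): E-score (rank-based enrichment, -0.5 to 0.5) and Z-score of median probe intensity.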

Row | Sequence | PBM 8-mer E-score
1 | CTGTGTGA | 0.134 ± 0.012
2 | GAAAAATA | 0.158 ± 0.027
3 | TCGTGAAA | 0.0589 ± 0.081
4 | ATTATAAA | 0.296 ± 0.053
5 | ATTAAGCA | 0.105 ± 0.11
6 | TCGAACGA | 0.0488 ± 0.053
7 | AATAAACA | 0.171 ± 0.075
8 | AGTTCACG | -0.107 ± 0.064
9 | ATATAAAC | 0.324 ± 0.045
10 | AGGCACAA | 0.00764 ± 0.053
11 | CATGCAAG | 0.118 ± 0.015
12 | ATCTACTC | -0.0945 ± 0.036
13 | CGTGCACA | 0.098 ± 0.028
14 | GACTTCTA | -0.149 ± 0.025
15 | ATGACACA | 0.156 ± 0.0051
16 | ATCAGAGG | -0.121 ± 0.076
17 | AATTATTA | 0.309 ± 0.036
18 | ACACACGT | 0.338 ± 0.01
19 | AACCCATC | -0.108 ± 0.085
20 | CGTTATAC | 0.036 ± 0.026
21 | ATGTGTTG | 0.225 ± 0.018
22 | ATGCATTA | 0.28 ± 0.079
23 | TTAATTAA | 0.324 ± 0.12
24 | GAAACCCC | -0.0104 ± 0.014
25 | AAGGCCGG | -0.243 ± 0.084

Row | Sequence | PBM 8-mer E-score
26 | CCCGCAGC | -0.278 ± 0.086
27 | AACAACAT | 0.168 ± 0.037
28 | CGGGAGTC | -0.0836 ± 0.032
29 | AATATGGT | 0.095 ± 0.017
30 | ACCCCCAA | -0.14 ± 0.0093
31 | AGGCGCAA | -0.0721 ± 0.067
32 | CTATAGTA | 0.109 ± 0.0064
33 | ATTATTTC | 0.186 ± 0.039
34 | ACCAGGTG | -0.184 ± 0.13
35 | ACCTACTG | 0.118 ± 0.053
36 | TACAAATA | 0.313 ± 0.007
37 | TCGTGTAA | 0.13 ± 0.07
38 | GCTCGTTA | 0.0811 ± 0.07
39 | ACATATAA | 0.336 ± 0.069
40 | ATGTGTGA | 0.192 ± 0.13
41 | GTGTGATA | 0.154 ± 0.018
42 | ACATAATA | 0.294 ± 0.053
43 | ATAATCGG | 0.137 ± 0.011
44 | AATTAAGA | 0.253 ± 0.013
45 | AATGCATA | 0.171 ± 0.09
46 | TAGTAACA | 0.239 ± 0.066
47 | GAAAAGGC | 0.3 ± 0.074
48 | CAAACATG | 0.229 ± 0.044
49 | CAAGCATA | 0.064995 ± 4.9e-05
50 | GATAGTAA | 0.0883 ± 0.11

Row | Sequence | PBM 8-mer E-score
51 | ATAACTAC | 0.2058 ± 0.0013
52 | TGGCAAAA | -0.0471 ± 0.026
53 | ATGTGTAC | 0.113 ± 0.057
54 | ATTGAAAC | 0.154 ± 0.059
55 | AGCACATA | 0.0478 ± 0.12
56 | CGATGGAG | -0.153 ± 0.037
57 | AAATAAAT | 0.156 ± 0.054
58 | ACGTGGTC | 0.213 ± 0.093
59 | AGGTGACG | -0.141 ± 0.091
60 | ATTAGTAC | 0.0781 ± 0.08
61 | AATAGTAA | 0.152 ± 0.012
62 | CAAAAAAC | 0.21 ± 0.017
63 | AAATATTG | 0.138 ± 0.0027
64 | CCGAGCGA | -0.223 ± 0.081
65 | AAATATTA | 0.27 ± 0.028
66 | ATAGCGTG | 0.161 ± 0.019
67 | CGCAGAGA | -0.0723 ± 0.14
68 | GGACAGCC | -0.155 ± 0.053
69 | AACAATTG | 0.131 ± 0.0086
70 | ACCATACA | 0.144 ± 0.051
71 | AACAGTAA | -0.00834 ± 0.034
72 | CAAAACAC | -0.0123 ± 0.11
73 | AGATGTGC | -0.0232 ± 0.13
74 | ACGCGTGC | 0.253 ± 0.042
75 | GCACGTCC | -0.0223 ± 0.063

Row | Sequence | PBM 8-mer E-score
76 | CGTGCTCA | 0.162 ± 0.051
77 | CATAGCAC | 0.258 ± 0.0042
78 | ACACGCGG | 0.246 ± 0.046
79 | GATGCTAA | -0.0557 ± 0.067
80 | AACGCGTG | 0.144 ± 0.01
81 | AAACACGT | 0.342 ± 0.016
82 | AACTGAAA | 0.146 ± 0.092
83 | ATAAACAA | 0.27 ± 0.049
84 | CAAACACA | 0.181 ± 0.095
85 | GTCGCGCA | -0.0658 ± 0.12
86 | CAAAACTA | 0.132 ± 0.15
87 | AGCCCAAG | -0.08 ± 0.11
88 | GCGAAGCA | 0.0453 ± 0.032
89 | CTTTGATC | -0.09609 ± 0.0009
90 | TACCCCAA | 0.157 ± 0.005
91 | CCTGCCCC | -0.167 ± 0.078
92 | ATTATATG | 0.251 ± 0.03
93 | AGTAAACA | 0.202 ± 0.092
94 | GTTATAAA | 0.239 ± 0.037
95 | CTAGTTAC | -0.0138 ± 0.072
96 | CCAGTTTA | -0.0199 ± 0.068
97 | AAGTTCTC | -0.179 ± 0.0056
98 | ATAAGGCC | -0.0432 ± 0.14
99 | CATGTGTC | 0.117 ± 0.14
100 | ATTTTGAG | 0.111 ± 0.012

Row | Sequence | PBM 8-mer E-score
101 | CATATATC | 0.171 ± 0.05
102 | CCAGCTCG | -0.23 ± 0.058
103 | GGAGCTAA | -0.194 ± 0.096
104 | CCATGATA | 0.0877 ± 0.047
105 | TCAATACA | 0.18862 ± 0.00013
106 | TCATGAGA | 0.111 ± 0.0016
107 | CGTTCGAA | -0.071 ± 0.086
108 | CATGCCAA | 0.158 ± 0.078
109 | CCTTCGAC | -0.147 ± 0.0063
110 | AAAAAGGC | 0.218 ± 0.093
111 | AATATTGC | 0.138 ± 0.076
112 | ATATTCAA | 0.197 ± 0.0025
113 | TGGTACAA | 0.253 ± 0.084
114 | AACGTGGT | 0.285 ± 0.029
115 | ATTATGTA | 0.247 ± 0.0099
116 | AAAAACAC | 0.283 ± 0.042
117 | AACAATTA | 0.259 ± 0.0043
118 | TCGAAACA | 0.00709 ± 0.067
119 | CAGCTAAC | -0.15 ± 0.12
120 | ACGTTATC | 0.0863 ± 0.046
121 | CGTGTGTA | 0.28 ± 0.017
122 | TCAGGTAA | 0.0683 ± 0.047
123 | AAGGATAC | -0.00358 ± 0.02
124 | GACAACAA | 0.125 ± 0.046
125 | ACTATATA | 0.235 ± 0.028

Row | Sequence | PBM 8-mer E-score
126 | CATTGCGG | -0.148 ± 0.13
127 | ATATAGTA | 0.281 ± 0.048
128 | GCGTGATA | 0.174 ± 0.032
129 | GACGGCCA | -0.0819 ± 0.046
130 | CGTCTGGC | -0.194 ± 0.022
131 | CTTATTAC | 0.101 ± 0.014
132 | GTGGACGA | -0.0727 ± 0.036
133 | CTAACACA | 0.127 ± 0.02
134 | ACAGAGGG | -0.155 ± 0.0044
135 | CGTGGTAA | 0.215 ± 0.06
136 | ATACGTAA | 0.112 ± 0.077
137 | AGAATGTA | 0.159 ± 0.034
138 | GTATTATA | 0.256 ± 0.063
139 | CTCAGGAG | -0.162 ± 0.071
140 | CTACTTTA | 0.0793 ± 0.013
141 | CACGTGCG | 0.462 ± 0.035
142 | CAACAATG | 0.137 ± 0.096
143 | ATCAATGA | 0.164 ± 0.044
144 | CTTTTATA | 0.184 ± 0.01
145 | GTCCCTCA | -0.00891 ± 0.083
146 | ACAATCAT | 0.273 ± 0.042
147 | GTGAGCGA | -0.125 ± 0.059
148 | CAATAATA | 0.304 ± 0.0083
149 | CAACGAGA | 0.0722 ± 0.14
150 | GGCCAAGA | -0.116 ± 0.056

Row | Sequence | PBM 8-mer E-score
151 | AACTTCGA | 0.0671 ± 0.04
152 | GGAGCCCA | -0.156 ± 0.11
153 | CTCGAGGA | -0.0146 ± 0.017
154 | GAGGGGCC | -0.0409 ± 0.045
155 | TAGAAGAA | -0.0576 ± 0.025
156 | AAAAAGCA | 0.218 ± 0.046
157 | ATGTAATA | 0.2587 ± 0.0011
158 | ACAACAAC | 0.125 ± 0.024
159 | AGTTATAC | 0.143 ± 0.075
160 | CCAGAACA | 0.162 ± 0.0036
161 | AGTATAAC | 0.097 ± 0.009
162 | CAAGCATG | 0.134 ± 0.038
163 | GGTCGGCA | -0.172 ± 0.038
164 | CATAATTA | 0.237 ± 0.031
165 | ATATTATC | 0.0756 ± 0.14
166 | ACTACACG | 0.149 ± 0.0089
167 | CACACGTC | 0.0717 ± 0.034
168 | GTAGTAGA | 0.0328 ± 0.058
169 | CGGGCGAG | -0.112 ± 0.12
170 | ATTCCCGC | -0.0964 ± 0.2
171 | GAGTCGGC | -0.146 ± 0.055
172 | ATTTGAAA | 0.203 ± 0.025
173 | AAATTCCA | 0.254 ± 0.0063
174 | CAAATACC | 0.0739 ± 0.027
175 | AATCAGCC | -0.00374 ± 0.048
